# Assay results: the supplement of paper PMC7156485
# Unmarked numbers belong to inactive results.
# Tested on: HCC1569
# Experiment: H1.0 immunofluorescence intensity relative to DMSO (% of DMSO); higher = stronger H1.0 induction, active = 140 or more
# Details: concentration: 10 µM; 24 h
# How it was run: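 In 384-well plates holding 800 HCC1569 or TDF cells per well in RPMI with 10% FBS, compounds were tested at 10 µM for 24 h at 37 °C in triplicate. Fixation used 3.7% formaldehyde. Staining used a rabbit anti-H1.0 antibody with an AlexaFluor 647 secondary, plus DAPI. Each value, H1.0 nuclear intensity or cell number, is a median of replicates shown as percent of the plate control, and HCC1569 values were smoothed for positional effects.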
# 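Further: TDF is a line of transformed human dermal fibroblasts of mesenchymal origin.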
row,SMILES,H1.0 immunofluorescence intensity
1,Br.CN1CCc2c(cc(O)c(O)c2Cl)C(c2cccc(Cl)c2)C1 (stereo not given),112
2,COc1cc(OC)cc(C(CNc2ncnc3c2ncn3C2OC(CO)C(O)C2O)c2ccccc2C)c1 (stereo not given),100
3,NS(=O)(=O)c1ccc(-n2nc(C(F)(F)F)cc2-c2ccc(Cl)cc2)cc1,90.7
4,COC1C(OC(=O)c2ccc(C)[nH]2)C(O)C(Oc2ccc3c(O)c(NC(=O)c4c[nH]c(C(=O)Nc5c(O)c6ccc(OC7OC(C)(C)C(OC)C(OC(=O)c8ccc(C)[nH]8)C7O)c(C)c6oc5=O)c4C)c(=O)oc3c2C)OC1(C)C (stereo not given) [Coumermycin A1],101
5,COc1cc2c(c(OC)c1OC)-c1c(cc(OC)c(OC)c1OC)CC(C)C(C)C2 (stereo not drawn) [R(+)-Schisandrin A],94.9
6,Cc1c(CC(C)(C)C(=O)O)n(Cc2ccc(Cl)cc2)c2ccc(F)cc12,99.6
7,O=C(CCc1ccc(O)cc1)c1c(O)cc(O)cc1OC1OC(CO)C(O)C(O)C1O (stereo not given) [Phlorizine],97.1
8,NNCCc1ccccc1.O=S(=O)(O)O [Phenelzine sulfate],74.3
9,"O=C(O)Cc1ccc(O)c(O)c1 [3,4-Dihydroxyphenylacetic acid]",96.6
10,CCC1OC(=O)C(C)C(OC2CC(C)(OC)C(O)C(C)O2)C(C)C(OC2OC(C)CC(N(C)C)C2O)C(C)(O)CC(C)CN(C)C(C)C(O)C1(C)O (stereo not given) [Azithromycin],105
11,O=c1cc(-c2ccc(O)cc2)oc2cc(OC3OC(CO)C(O)C(O)C3O)c(C3OC(CO)C(O)C(O)C3O)c(O)c12 (stereo not given) [Saponarin],94.4
12,"CCCCCC(=O)c1c(O)c(Cl)c(OC)c(Cl)c1O [1-(3,5-dichloro-2,6-dihydroxy-4-methoxyphenyl)-1-hexanone]",120
13,COc1c(N2CC3CCCNC3C2)c(F)cc2c(=O)c(C(=O)O)cn(C3CC3)c12.Cl (stereo not given) [Moxifloxacin.HCl],97.9
14,Nc1ncnc2c1nc(Sc1ccc(Cl)cc1)n2C1OC2COP(=O)([O-])OC2C1O.[Na+] (stereo not given) [8-(4-Chlorophenylthio)-cAMP sodium],85.1
15,CCCCC(C)(O)CC=CC1C(O)CC(=O)C1CCCCCCC(=O)OC (stereo not given) [Misoprostol],108
16,CN1CCC(=C2c3ccccc3C=Cc3ccccc32)CC1.Cl [Cyproheptadine hydrochloride],120
17,Cl.Clc1cccc(Cl)c1NC1=NCCN1 [Clonidine.HCl],101
18,CCCCNc1cc(C(=O)O)cc(S(N)(=O)=O)c1Oc1ccccc1 [Bumetanide],100
19,"CCCCCCCCCCCCCC=CC(O)C(CO)N(C)C (stereo not given) [N,N-Dimethylsphingosine]",101
20,CCCCCCCC/C=C\CCCCCCCC(N)=O [(9Z)-9-octadecenamide],98.7

row,SMILES,H1.0 immunofluorescence intensity
1,Cl.O=S(=O)(c1cccc2cnccc12)N1CCCNCC1,92.7
2,C=C1NC(=O)C2=C(CCSC2)N1,92.2
3,"COc1ccc(-n2[nH]c3c(cnc4ccccc43)c2=O)cc1 [2-(4-methoxyphenyl)-1H-pyrazolo[4,3-c]quinolin-3(2H)-one]",93.6
4,Cc1cc(Nc2cc(N3CCN(C)CC3)nc(Sc3ccc(NC(=O)C4CC4)cc3)n2)n[nH]1 [Tozasertib],156 (active)
5,COc1ccc(OC)c2c(=S)c3ccccc3[nH]c12,111
6,NC(=S)NN=Cc1ncccc1N [3-amino-2-pyridinecarbaldehyde thiosemicarbazone],99.1
7,CNC1C(OC2C(OC3C(O)C(O)C(N=C(N)N)C(O)C3N=C(N)N)OC(C)C2(O)C=O)OC(CO)C(O)C1O (stereo not given) [Streptomycin],89
8,O=c1c(-c2ccc(O)cc2)coc2cc(O)cc(O)c12 [Genistein],97.6
9,COc1ccccc1N1CCN(CCN(C(=O)c2ccc(I)cc2)c2ccccn2)CC1.Cl [p-MPPI hydrochloride],93.4
10,"Cc1cc2cc3c(C)cc(=O)oc3c(C)c2o1 [4,5',8-Trimethylpsoralen]",87.5
11,CCCNC(C)C(=O)Nc1ccccc1C.Cl (stereo not given) [Prilocaine hydrochloride],96.2
12,COc1cc2ncnc(Nc3cccc(Cl)c3)c2cc1OC [Tyrphostin AG 1478],119
13,CC1=CCC2(C)CCC(O)(C(C)C)C2C(OC(=O)c2ccc(O)cc2)C1 (stereo not given) [Ferutinin],107
14,"CCCCCCCCCCCC=CC(C)(C)C=CCCCC(=O)O [7,7-Dimethyl-(5Z,8Z)-eicosadienoic acid]",92.2
15,CC(C)[N+]1(C)C2CCC1CC(OC(=O)C(CO)c1ccccc1)C2.[Br-] (stereo not given) [Ipratropium.Br],110
16,C#C[C@@]1(OC(C)=O)CC[C@H]2[C@@H]3CCC4=CC(=O)CC[C@@H]4[C@H]3CC[C@@]21C [(17beta)-17-ethynyl-3-oxoestr-4-en-17-yl acetate],121
17,Cl.Clc1cccc(Cl)c1NC1=NCCN1 [Clonidine hydrochloride],90
18,CN(C)CCC(c1ccc(Cl)cc1)c1ccccn1 (stereo not given) [Chlorpheniramine],105
19,Clc1ccccc1C(c1ccccc1)(c1ccccc1)n1ccnc1 [Clotrimazole],108
20,N[C@@H](CCCC(=O)O)C(=O)O [L-2-aminoadipic acid],93.6
